Compound activity as filed in PubChem.
Only some compounds are listed: those with a hit (about 3.3% of all), similar ones and a draw of the others.
GRIN3A LBD mod: binders of NR3A ligand-binding domain, primary screen, biophysical, differential scanning fluorimetry, uHTS | Tm shift relative to glycine control, % at 25 µM | AID 1259313, 2017 | NR3A LBD differential scanning fluorimetry, Tm shift; 0% = protein alone, 100% = glycine-bound protein | Glutamate receptor ionotropic, NMDA 3A (GRIN3A) ligand-binding domain | hit rate 2.5% among 340,000;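 active means melting temperature shift of at least 10% of the positive control shift, at one fixed dose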
UBC9 SUMO inh: inhibitors of in vitro SUMOylation cascade, primary screen, biochemical, HTRF, uHTS; SUMO-conjugating enzyme UBC9 (Homo sapiens), P63279; HTRF SUMOylation assay, SAE1/SAE2 + UBC9; inhibition, % at 35 µM; hit rate 0.36% among 290,000; in the data active means inhibition above about 50%, passing the limit was not always enough
Target sequence (P63279 whole entry, looked up): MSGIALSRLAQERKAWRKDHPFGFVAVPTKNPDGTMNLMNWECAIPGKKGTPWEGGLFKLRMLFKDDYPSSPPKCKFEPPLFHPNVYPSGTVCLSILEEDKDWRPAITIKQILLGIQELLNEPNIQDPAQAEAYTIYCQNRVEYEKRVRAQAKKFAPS
UBC13 inh: UBC13 polyubiquitin chain formation inhibitors, primary screen, biochemical, TR-FRET, uHTS; Ubiquitin-conjugating enzyme E2 N (Homo sapiens), P61088; inhibition, % at 20 µM; hit rate 0.47% among 330,000; AID 485273, 2010; in the data active means inhibition above about 45%, passing the limit was not always enough
Target sequence (P61088 whole entry, looked up): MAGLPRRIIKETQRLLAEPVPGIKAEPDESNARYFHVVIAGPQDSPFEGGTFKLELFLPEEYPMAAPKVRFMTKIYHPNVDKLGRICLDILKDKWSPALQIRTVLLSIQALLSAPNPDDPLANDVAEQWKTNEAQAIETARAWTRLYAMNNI
sPLA2-III inh: human group III sPLA2 inhibitors, primary screen, biochemical, QFRET, BODIPY PC-A2 liposome substrate; Group 3 secretory phospholipase A2 (Homo sapiens), Q9NZ20; QFRET BODIPY PC-A2 liposome hydrolysis, fluorescence; inhibition, % at 12.2 µM; hit rate 0.56% among 370,000; AID 743126, 2013;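 active means inhibition above mean plus 3 SD of compounds lying within the high and low control bounds, cut at about 19% in these data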;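 further: 0% = median of test compound wells and 100% = no enzyme DMSO wells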
* hit, by the source's call; ? = inconclusive; / = not tested or not shown.

SMILES	GRIN3A LBD mod	UBC9 SUMO inh	UBC13 inh	sPLA2-III inh
Cn1c(C(=O)NCC2CCCO2)cc2c(=O)n3ccccc3nc21 (configuration not stated)	1.0	52.9*	8.7	-1.5
CN1CCC(N[C@@H](Cc2ccccc2)C(=O)NCC(c2ccccc2)c2ccccc2)(C(=O)NC2CCCCC2)CC1	/	/	/	-16.4
O=C(Nc1ccccc1)c1cccc(NC(=O)c2ccco2)c1	5.9	/	-1.7	-3.7
O=C(Nc1ccc(Cl)c(Cl)c1)Nc1ccccc1C(=O)O	17.8*	25.2	-2.6	-19.9
O=C(NCCc1c[nH]c2ccccc12)OCc1cn(Cc2c(F)cccc2F)nn1	/	/	/	-85.9
CCCCCCCCNS(=O)(=O)CC1NCc2cc(OC)ccc21 (configuration not stated)	/	/	/	-1.1
CC1CC(=O)c2c(cc3c(-c4c(O)cc(O)c5c(O)c6c(cc45)OC(C)CC6=O)c(O)cc(O)c3c2O)O1 (configuration not stated)	23.8*	?	-44.9	/
Cc1ccc(C(=O)O/N=C(\N)c2cccc([N+](=O)[O-])c2)cc1	12.9*	29.3	5.7	1.6
C=CCn1c(-c2ccccc2)nc2nc3ccccc3nc21	0.7	7.4	0.7	8.4
Cc1ccc(N2CCN(/N=C\c3cccnc3)CC2)cc1	/	/	/	5.1
O=[N+]([O-])c1ccc(-c2ccc(/C=N/Nc3nc(N4CCCC4)nc(N4CCCC4)n3)o2)cc1	0.8	12.7	-22.3	-2.0
COc1cc(/C=N/Nc2ccc([N+](=O)[O-])cc2S(=O)(=O)N2CCOCC2)cc(OC)c1OC	0.3	5.0	-10.0	-3.0
COc1ccccc1N(C(=O)c1snc(C(N)=O)c1N)C(C(=O)NC1CCCC1)c1ccco1 (configuration not stated)	-0.5	-15.3	26.1	-0.6
O=C(Nc1ccc(-c2noc(-c3cccs3)n2)cc1)c1cccnc1	28.2*	-2.6	10.8	-19.0
Cc1ccc(/C=C/C(=O)N2CCN(c3cccc(C(F)(F)F)c3)CC2)cc1	20.7*	3.5	4.8	16.1
C=CCN1C(=O)[C@@H](CC(=O)N2CCCC2)[C@]2(C(=O)OC)CCCCC=C12	/	/	/	1.6
COc1ccc(/C=N/n2cnc3c(sc(=S)n3-c3ccccc3)c2=O)cc1	16.3*	12.2	-6.9	16.1
CN1CCCN(C(=O)CSc2nnc(-c3cccnc3)n2C2CCCCC2)CC1	/	/	/	6.8
COc1ccc(S(=O)(=O)N2CCc3ccccc3C2)cc1OC	14.2*	22.8	-4.0	-14.6
O=c1[nH]c2ccc(S(=O)(=O)N3CCN(Cc4ccccc4)CC3)cc2[nH]c1=O	11.1*	24.8	9.6	/
COC(=O)C1CN(CCc2ccccc2)CCS(=O)(=O)N1Cc1ccc(OC)cc1 (configuration not stated)	/	/	/	-5.1
COc1ccccc1CCn1cnc(-c2ccccc2)c1CC(C)C	/	/	/	15.2
COc1ccc(CCN2C(=O)C=CC2=O)cc1OC	20.1*	/	/	-5.3
Nc1ccc(C(=O)OCc2nc3c(ccc4ccccc43)[nH]2)cc1	26.8*	-21.0	9.4	-10.0
COC(=O)c1cccc(NC(=O)Nc2ccc(Cl)c(Cl)c2)c1	42.9*	-6.7	5.7	-30.3
SMILES	GRIN3A LBD mod	UBC9 SUMO inh	UBC13 inh	sPLA2-III inh
O=C(OCC#CCSc1nnc(-c2ccccc2F)o1)c1ccc(F)cc1	/	/	/	-10.6
CC1(C)CC(=O)C=C(Nc2ccccn2)C1	0.1	12.2	0.2	2.7
Oc1cccc(/C=N/Nc2cc(N3CCCC3)nc(N3CCCC3)n2)c1	-11.5	93.4*	5.6	10.3
Cc1cccc(S(=O)(=O)c2c(N)n(/N=C/c3ccccc3)c3nc4ccccc4nc23)c1	1.8	14.9	-5.2	1.5
Fc1ccc(/C=C\c2nccc3c2[nH]c2ccccc23)cc1	12.6*	1.3	-2.8	-25.2
COCCN1C(=S)N[C@@H](c2cccc(F)c2)C(C(=O)OC)=C1C	/	-17.0	85.6*	/
